Data published in ChEMBL document CHEMBL3988442, “University of Dundee, Small-Polar-MMV Screening Library” (2021).
For some assays here: Results with a measured potency or affinity are listed apart.

How the values were obtained:
Design in all cases: scale not given: direction of the effect not stated beside the values
[1] = target: Protein translocase subunit SecA (Escherichia coli (strain K12)) (UniProt P10408); experiment: Assay to Identify E. coli SecA ATPase Inhibitors; format: functional; settings: 30 µM
Sequence of Protein translocase subunit SecA (Escherichia coli (strain K12)) (P10408 whole entry): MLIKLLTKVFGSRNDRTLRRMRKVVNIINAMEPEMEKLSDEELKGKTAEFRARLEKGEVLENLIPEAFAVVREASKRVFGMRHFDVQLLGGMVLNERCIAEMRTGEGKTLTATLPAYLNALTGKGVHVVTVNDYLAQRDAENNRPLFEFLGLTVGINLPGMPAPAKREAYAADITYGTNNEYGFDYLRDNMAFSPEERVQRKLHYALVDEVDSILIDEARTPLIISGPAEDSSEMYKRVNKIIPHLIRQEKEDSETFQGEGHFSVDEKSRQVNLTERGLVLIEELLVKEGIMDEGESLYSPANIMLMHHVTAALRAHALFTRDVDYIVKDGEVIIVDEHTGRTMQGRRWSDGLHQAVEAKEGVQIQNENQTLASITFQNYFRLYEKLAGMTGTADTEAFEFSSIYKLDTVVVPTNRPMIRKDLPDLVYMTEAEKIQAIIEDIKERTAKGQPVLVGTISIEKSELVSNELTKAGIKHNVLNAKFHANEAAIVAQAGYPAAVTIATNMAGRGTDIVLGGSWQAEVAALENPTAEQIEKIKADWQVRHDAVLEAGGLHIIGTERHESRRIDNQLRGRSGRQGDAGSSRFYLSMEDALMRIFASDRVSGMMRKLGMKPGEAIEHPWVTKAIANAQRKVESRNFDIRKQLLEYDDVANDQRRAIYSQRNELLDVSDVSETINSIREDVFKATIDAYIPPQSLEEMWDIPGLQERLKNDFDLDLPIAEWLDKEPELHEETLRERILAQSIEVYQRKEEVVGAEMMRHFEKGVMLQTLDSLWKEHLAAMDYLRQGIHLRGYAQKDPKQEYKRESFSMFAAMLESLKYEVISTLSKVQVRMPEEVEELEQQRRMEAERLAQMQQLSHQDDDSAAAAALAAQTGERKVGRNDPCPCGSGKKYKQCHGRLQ

[2] = target: T1, Ubiquitin-activating enzyme e1, putative (Leishmania donovani (strain BPK282A1)) (UniProt E9BSI1); experiment: Leishmania donovani Ubiquitin Activating Enzyme (LdE1); format: functional; settings: 30 µM
T1 sequence (whole entry): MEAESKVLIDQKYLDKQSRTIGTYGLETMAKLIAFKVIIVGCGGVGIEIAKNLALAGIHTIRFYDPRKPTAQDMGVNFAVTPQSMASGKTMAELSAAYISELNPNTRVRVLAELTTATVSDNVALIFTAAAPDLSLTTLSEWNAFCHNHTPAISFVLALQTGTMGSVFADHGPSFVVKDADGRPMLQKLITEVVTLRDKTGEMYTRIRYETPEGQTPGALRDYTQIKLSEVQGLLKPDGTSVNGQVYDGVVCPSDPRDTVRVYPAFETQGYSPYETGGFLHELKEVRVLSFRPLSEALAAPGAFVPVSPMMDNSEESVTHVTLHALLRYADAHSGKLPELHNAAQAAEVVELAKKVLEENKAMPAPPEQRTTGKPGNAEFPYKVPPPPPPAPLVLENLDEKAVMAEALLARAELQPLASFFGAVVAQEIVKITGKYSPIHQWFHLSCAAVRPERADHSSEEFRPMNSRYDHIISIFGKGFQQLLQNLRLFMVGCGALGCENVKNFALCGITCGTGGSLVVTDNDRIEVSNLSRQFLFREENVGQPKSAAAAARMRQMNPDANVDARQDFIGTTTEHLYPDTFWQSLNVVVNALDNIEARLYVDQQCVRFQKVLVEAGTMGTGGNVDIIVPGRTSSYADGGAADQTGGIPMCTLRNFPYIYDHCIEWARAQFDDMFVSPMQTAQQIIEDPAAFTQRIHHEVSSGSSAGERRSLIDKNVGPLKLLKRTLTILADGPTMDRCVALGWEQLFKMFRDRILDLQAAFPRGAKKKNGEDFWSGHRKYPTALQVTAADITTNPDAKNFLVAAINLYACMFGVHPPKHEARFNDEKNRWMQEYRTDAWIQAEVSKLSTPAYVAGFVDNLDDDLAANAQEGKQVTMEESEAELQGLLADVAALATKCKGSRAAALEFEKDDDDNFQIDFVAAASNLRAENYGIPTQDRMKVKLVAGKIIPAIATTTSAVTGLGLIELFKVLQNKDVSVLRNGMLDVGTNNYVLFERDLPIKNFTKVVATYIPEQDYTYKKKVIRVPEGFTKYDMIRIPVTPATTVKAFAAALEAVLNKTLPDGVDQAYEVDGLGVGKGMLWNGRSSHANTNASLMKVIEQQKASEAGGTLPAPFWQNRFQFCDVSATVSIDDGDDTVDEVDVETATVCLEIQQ

[3] = target: AMP-activated protein kinase, AMPK (Homo sapiens) (UniProt P54646+O43741+P54619+Q9UGJ0+Q9Y478+Q13131+Q9UGI9); experiment: AMP-dependent Kinase enzyme assay. An in vitro enzyme assay that detects ADP turnover that is directly proportional to AMPK activity. This uses naive AMPK that is activated during the assay with MK-8722; format: functional; settings: 30 µM
[4] = target: Sialic acid-binding Ig-like lectin 9 (Homo sapiens) (UniProt Q9Y336); experiment: Hs-Siglec9 ALPHAscreen SOP 20170721; settings: 10 µM
Sequence of Sialic acid-binding Ig-like lectin 9 (Homo sapiens) (Q9Y336 whole entry): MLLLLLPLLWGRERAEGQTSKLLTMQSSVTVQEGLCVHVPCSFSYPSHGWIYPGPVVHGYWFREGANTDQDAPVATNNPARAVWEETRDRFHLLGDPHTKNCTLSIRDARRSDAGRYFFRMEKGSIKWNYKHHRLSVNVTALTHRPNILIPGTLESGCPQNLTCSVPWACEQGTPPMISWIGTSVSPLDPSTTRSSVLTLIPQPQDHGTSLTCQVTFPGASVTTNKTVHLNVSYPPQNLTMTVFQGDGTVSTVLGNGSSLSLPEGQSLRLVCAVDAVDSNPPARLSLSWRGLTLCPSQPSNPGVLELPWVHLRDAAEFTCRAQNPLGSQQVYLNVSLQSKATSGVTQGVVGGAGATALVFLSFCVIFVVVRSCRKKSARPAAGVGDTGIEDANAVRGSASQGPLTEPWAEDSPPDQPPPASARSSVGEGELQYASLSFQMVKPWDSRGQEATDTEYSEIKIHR

Trypanosoma cruzi = experiment: Trypanosoma cruzi phosphomannomutase and mannose-1-phosphate guanylyltransferase assay; format: functional; settings: 10 µM
[5] = target: T2, Arginase-2, mitochondrial (Homo sapiens) (UniProt P78540); experiment: in vitro enzyme assay to detect the production of urea directly proportional to the activity of Arginase II; format: functional; settings: 33.3 µM; note: in the data most compounds retested in dose-response had high values
T2 sequence (whole entry): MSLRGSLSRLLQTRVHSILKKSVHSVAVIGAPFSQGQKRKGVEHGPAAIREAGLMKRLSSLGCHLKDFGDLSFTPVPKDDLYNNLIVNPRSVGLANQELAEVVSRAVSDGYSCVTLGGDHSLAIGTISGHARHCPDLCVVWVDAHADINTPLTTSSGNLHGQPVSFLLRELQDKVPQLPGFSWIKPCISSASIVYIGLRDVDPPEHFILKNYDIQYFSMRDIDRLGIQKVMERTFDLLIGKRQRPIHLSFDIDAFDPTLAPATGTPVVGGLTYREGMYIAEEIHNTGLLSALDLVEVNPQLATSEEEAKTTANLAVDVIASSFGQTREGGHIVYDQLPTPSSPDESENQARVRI

[6] = target: T3, Proteasome subunit beta (Trypanosoma cruzi) (UniProt O96673); experiment: Trypanosoma cruzi proteasome chymotrypsin-like activity (TcProtChymo) assay.; note: in the data most compounds retested in dose-response had high values; format: functional; settings: 9.37 µM
T3 sequence (whole entry): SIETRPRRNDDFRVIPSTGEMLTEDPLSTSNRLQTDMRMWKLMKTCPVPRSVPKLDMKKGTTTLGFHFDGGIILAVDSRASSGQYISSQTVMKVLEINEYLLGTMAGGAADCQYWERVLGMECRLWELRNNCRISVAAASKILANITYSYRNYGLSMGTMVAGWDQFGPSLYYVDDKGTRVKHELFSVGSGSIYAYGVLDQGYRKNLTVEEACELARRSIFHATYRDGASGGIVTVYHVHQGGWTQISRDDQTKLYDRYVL

Homo sapiens = species: Homo sapiens; experiment: To identify inhibition of the IFN signalling (Jak-Stat) pathway via expression of an eGFP reporter gene under the control of an IFN-stimulated response element (ISRE) containing MxA promoter.; format: functional; settings: 30 µM
[7] = target: T4, Tyrosyl-tRNA synthetase, putative (Trypanosoma cruzi (strain CL Brener)) (UniProt Q4DSP6); experiment: Trypanosoma cruzi tyrosyl tRNA synthetase (TcYRS) _High Tyrosine SOP; format: functional; settings: 30 µM; note: in the data most compounds retested in dose-response had high values
T4 sequence (whole entry): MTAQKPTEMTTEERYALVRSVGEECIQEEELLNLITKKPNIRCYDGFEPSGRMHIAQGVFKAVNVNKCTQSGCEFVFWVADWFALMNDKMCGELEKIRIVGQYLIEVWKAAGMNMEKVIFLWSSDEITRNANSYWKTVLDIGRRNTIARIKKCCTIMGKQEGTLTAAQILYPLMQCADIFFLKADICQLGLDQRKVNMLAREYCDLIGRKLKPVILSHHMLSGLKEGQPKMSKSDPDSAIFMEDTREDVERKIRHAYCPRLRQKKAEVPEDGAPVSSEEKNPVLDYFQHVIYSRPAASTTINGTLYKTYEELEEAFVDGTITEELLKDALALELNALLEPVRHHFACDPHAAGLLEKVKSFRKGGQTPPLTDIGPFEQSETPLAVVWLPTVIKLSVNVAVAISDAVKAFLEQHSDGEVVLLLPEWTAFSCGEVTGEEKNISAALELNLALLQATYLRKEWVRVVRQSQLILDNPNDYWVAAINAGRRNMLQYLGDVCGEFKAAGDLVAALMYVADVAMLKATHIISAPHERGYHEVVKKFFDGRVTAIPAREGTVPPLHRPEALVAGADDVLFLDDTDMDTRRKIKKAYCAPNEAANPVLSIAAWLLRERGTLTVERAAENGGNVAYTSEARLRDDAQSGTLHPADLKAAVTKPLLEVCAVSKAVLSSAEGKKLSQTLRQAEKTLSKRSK

[8] = target: T4, Tyrosyl-tRNA synthetase, putative (Trypanosoma cruzi (strain CL Brener)); experiment: Trypanosoma cruzi tyrosyl tRNA synthetase (TcYRS) SOP; format: functional; settings: 30 µM
[9] = target: Chromo domain-containing protein 1 (Saccharomyces cerevisiae (strain ATCC 204508 / S288c) (Baker's yeast)) (UniProt P32657); experiment: ScCHD-1 Enzyme Inhibition Assay; format: functional; settings: 30 µM; note: in the data most compounds retested in dose-response had high values
Sequence of Chromo domain-containing protein 1 (Saccharomyces cerevisiae (strain ATCC 204508 / S288c) (Baker's yeast)) (P32657 whole entry, the tested form may be a part): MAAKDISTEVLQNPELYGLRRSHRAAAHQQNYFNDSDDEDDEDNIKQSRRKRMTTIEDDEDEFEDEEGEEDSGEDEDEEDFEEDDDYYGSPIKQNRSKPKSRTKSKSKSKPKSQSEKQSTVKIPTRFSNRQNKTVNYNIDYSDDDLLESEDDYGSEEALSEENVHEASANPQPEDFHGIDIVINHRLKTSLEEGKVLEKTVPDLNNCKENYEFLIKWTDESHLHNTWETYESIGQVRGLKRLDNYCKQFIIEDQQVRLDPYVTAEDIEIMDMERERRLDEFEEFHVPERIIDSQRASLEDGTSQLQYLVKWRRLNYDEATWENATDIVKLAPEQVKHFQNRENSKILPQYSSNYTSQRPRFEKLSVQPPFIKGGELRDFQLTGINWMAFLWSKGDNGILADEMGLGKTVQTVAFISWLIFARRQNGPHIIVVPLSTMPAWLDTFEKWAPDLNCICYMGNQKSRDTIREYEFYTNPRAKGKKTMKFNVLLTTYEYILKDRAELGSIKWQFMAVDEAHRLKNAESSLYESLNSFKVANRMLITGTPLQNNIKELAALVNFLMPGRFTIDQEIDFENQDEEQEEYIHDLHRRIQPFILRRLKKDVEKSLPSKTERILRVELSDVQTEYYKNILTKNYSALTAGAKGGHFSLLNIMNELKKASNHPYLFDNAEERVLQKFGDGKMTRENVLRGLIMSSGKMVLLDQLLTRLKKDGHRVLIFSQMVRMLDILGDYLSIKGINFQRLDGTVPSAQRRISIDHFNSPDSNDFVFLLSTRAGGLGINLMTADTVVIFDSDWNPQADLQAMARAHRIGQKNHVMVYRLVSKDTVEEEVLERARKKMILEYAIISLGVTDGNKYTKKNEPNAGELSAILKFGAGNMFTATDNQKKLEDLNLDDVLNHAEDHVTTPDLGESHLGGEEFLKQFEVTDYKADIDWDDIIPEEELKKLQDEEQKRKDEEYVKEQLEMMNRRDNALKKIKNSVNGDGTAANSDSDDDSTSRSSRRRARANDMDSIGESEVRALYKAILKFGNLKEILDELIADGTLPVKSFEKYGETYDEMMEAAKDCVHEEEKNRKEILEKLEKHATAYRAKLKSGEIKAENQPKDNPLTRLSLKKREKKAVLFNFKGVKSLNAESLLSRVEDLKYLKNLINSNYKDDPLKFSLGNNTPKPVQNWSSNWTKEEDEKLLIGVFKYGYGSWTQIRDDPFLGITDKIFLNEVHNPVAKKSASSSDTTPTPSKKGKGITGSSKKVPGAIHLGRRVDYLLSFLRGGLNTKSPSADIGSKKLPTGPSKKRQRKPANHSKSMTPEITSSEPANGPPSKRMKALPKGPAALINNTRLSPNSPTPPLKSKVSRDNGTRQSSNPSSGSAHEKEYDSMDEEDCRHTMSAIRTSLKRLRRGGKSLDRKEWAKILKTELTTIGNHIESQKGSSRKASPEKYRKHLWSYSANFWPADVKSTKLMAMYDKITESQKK

| Compound | Percent Effect [1] | Percent Effect [2] | Percent Effect [3] | Percent Effect [4] | Percent Effect (Trypanosoma cruzi) | Percent Effect [5] | Percent Effect [6] | Percent Effect (Homo sapiens) | Percent Effect [7] | Percent Effect [8] | Percent Effect [9] |
| --- | --- | --- | --- | --- | --- | --- | --- | --- | --- | --- | --- |
| CCOc1ccc(C(=O)NS(=O)(=O)c2cncc(Br)c2)cc1OC | -4.35% | 13.5% | -8.62% | 34.9% | 10.6% | 3.81% | 0.517% | 2.53% | 3.7% | 9.76% | -13.3% |
| O=C(NCC1CCOC1)c1cc(-c2cccc(Cl)c2)on1 (configuration not stated) | -3.92% | 18.2% | 1.45% | 3.45% | 0% | 4.27% | 16.7% | 14.6% | 5.83% | 14.6% | -5.69% |
| COC[C@]12COC[C@H]1CN(Cc1cc(OC)cc(OC)c1)C2 | -2.64% | 2.7% | -1.96% | 2.27% | 4.59% | 6.05% | 11.2% | -4.13% | 1.08% | 7.69% | 2.95% |
| CSc1ccc(CNC(c2ccccc2)c2nccn2C)cc1 (configuration not stated) | -5.49% | 21.6% | -4% | 8.74% | 7.71% | -2.77% | 11.1% | 24.1% | 10.9% | 30.5% | -6.68% |
| O=C(CCCc1ccc(F)cc1)N1C[C@@H](CN2CCOCC2)[C@@H](CO)C1 | -3.25% | 8.22% | -1.01% | -3.8% | -1.57% | 1.82% | 13.7% | -3.47% | 7.53% | 12.5% | -5.62% |
| Cn1cc(N2CC3(CCN(Cc4cccs4)CC3)OCC2=O)cn1 | -0.959% | -2.74% | -1.55% | 15.7% | 2.38% | 3.19% | 3.68% | 2.59% | -14.6% | 8.64% | -2.76% |
| CN(C)CCOCC1CN(C(=O)[C@H]2CCCO2)Cc2ccnn2C1 (some centres not stated) | -0.666% | 0% | -0.823% | 5.06% | -1.35% | -46.1% | 2.91% | -2.46% | 1.04% | -55% | 3.03% |
| CC(=O)N1CCN(c2cc(-c3ccccc3)nc3c(C)c(C)nn23)CC1 | -6.15% | -11% | -6.13% | 6.66% | 4.96% | 2.4% | 16.2% | 4.69% | 7.29% | 8.64% | -7.72% |
| Cn1cnc2c1CCN(Cc1nc(Cc3ccccc3)no1)C2 | -2.4% | -7.89% | -7.72% | -0.869% | 3.27% | 4.68% | -0.931% | 1.02% | 11.3% | 6.17% | 3.08% |
| CN(C)C(=O)CO[C@H]1CN(Cc2ccc(F)cc2)[C@@H]2CCCO[C@H]12 | -4.67% | 10.4% | 1.52% | 9.7% | 4.23% | 2.76% | 15.3% | -1.14% | 5.38% | 11.1% | -1.79% |
| COC(=O)c1ccc(C2CC(=O)Oc3cc(C)[nH]c(=O)c32)cc1 (configuration not stated) | -1.55% | 6.67% | -1.14% | 0.386% | 4.71% | -2.99% | 7.58% | -1.51% | 6.35% | 5.13% | -3.36% |
| N#Cc1ccc(N2CCCN(C(=O)CC3CCCO3)CC2)cc1 (configuration not stated) | -4.45% | 5.41% | 7.34% | 18.8% | 5.19% | -5.61% | -2.34% | 10.8% | 0.493% | 16.1% | -12.8% |
| COc1cccc(C)c1C(=O)N1C[C@@H](CN(C)C)[C@@H](CO)C1 | -3.79% | 5.2% | -2.32% | 7.05% | 2.26% | -2.76% | 9.15% | -12.3% | 6.45% | 11.1% | -0.303% |
| CCS(=O)(=O)N1CCc2ccc(NC(=O)Nc3ccc(F)cc3F)cc21 | -3.73% | 7.79% | 2.67% | -0.508% | 8.58% | -3.23% | 23% | -1.71% | -2.12% | 6.41% | -9.26% |
| COc1ccc(CN2CCC3(CC(=O)N(c4cncnc4)C3)C2)cc1 (configuration not stated) | -1.48% | 16.2% | 5.08% | -9.74% | -3.81% | -7.33% | 12.9% | 5.2% | 1.08% | 7.69% | -3.32% |
| CCOC(=O)C1CCCN(c2ccc(-c3nc(C)no3)cn2)C1 (configuration not stated) | -4.99% | 8% | -4.16% | 19.1% | 5.36% | 6.25% | 0% | 1.88% | 3.83% | 11.1% | -6.07% |
| Cc1cccc(N2CCN(CCNC(=O)c3ccnn3C)CC2)c1 | 0.195% | 5.41% | -1.81% | -4.27% | -4.88% | 3.75% | 14.6% | 6.3% | 9.9% | 11% | 5.87% |
| CC(O)CN1CCN(C(=O)c2cc3ccccc3c(=O)[nH]2)CC1 (configuration not stated) | -0.781% | -5.26% | 5.31% | -2.11% | -3.41% | -10.7% | 13.1% | -6.84% | 0% | 2.6% | 12.2% |
| Cc1n[nH]c(C2CN(C(=O)c3cc(Cl)c[nH]3)CCO2)n1 (configuration not stated) | -1.17% | 2.63% | 11.8% | -0.307% | -0.876% | -3.55% | 5.27% | -2.14% | 4.25% | 5.2% | 0.543% |
| Cc1ccc(C(=O)N2CCSCC2)cc1NC(=O)NCCO | -5.08% | 2.74% | 6.7% | 18.5% | 1.39% | -1.2% | 9.68% | 15.2% | 6.25% | 11.1% | -3.9% |
| CCOCC(O)CN1CCN(C(=O)c2cc(F)ccc2C)CC1 (configuration not stated) | -1.68% | 0% | -2.69% | -1.76% | 0.187% | 0% | -3.72% | -13.3% | 0.971% | 2.44% | 2.5% |
| Cc1nc(CN2C(=O)COC3(CCN(Cc4ccco4)CC3)C2C)cs1 (configuration not stated) | -3.92% | 2.74% | 3.27% | 2.66% | -3.37% | -3.19% | 15.8% | 2.79% | 3.12% | 6.17% | -2.61% |
